In all, about 360,000 compounds went through this assay and about 2,000 (0.56%) were called active.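 How the source made its calls: active means activation above the average of all compounds screened plus 3 SD, cutoff fixed separately per campaign (cut at about 7.5% in these data); inactive means the rest.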 The full list was thinned out, with actives kept by preference.
Assay: GAA850 frataxin promoter reporter upregulation – cell-based, luciferase luminescence, HEK293 lucGAA850, primary screen (AID 540364);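 further: 0% = DMSO wells and 100% = 10 µM SAHA wells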
Details: HEK293 lucGAA850 FXN promoter luciferase reporter, 24 h; at 6 µM; hits give high values; percent of 10 µM SAHA response

Row | SMILES | activation
1 | Cc1cccc(C(=O)NC2CCN(CC(=O)Nc3cccc(Cl)c3)CC2)c1 | -1.24% (inactive)
2 | O=C(NCCCn1ccnc1)c1cc(Br)c(Br)s1 | 1.52% (inactive)
3 | Cc1ccc(OCCCCc2c(C)n[nH]c2C)cc1 | 0.87% (inactive)
4 | Cc1ccc(N2C(=O)N3[C@@H]4c5ccccc5OC[C@@H]4[C@@H](c4ccccc4)[C@@]3(C)C2=O)cc1 | -0.85% (inactive)
5 | Cc1ccc(NC(=O)COc2ccc(/C=C3/NC(=O)NC3=O)cc2)cc1 | -1.99% (inactive)
6 | O=C(/C=C/c1cc2c(cc1Br)OCO2)NCc1ccc(Cl)cc1 | 1.84% (inactive)
7 | CN(N)c1nc(N2CCCC2)nc(N2CCCC2)n1 | 1.2% (inactive)
8 | N#CCSc1nc2ccccc2c(=O)n1-c1ccccc1 | 9.45% (active)
9 | CN(Cc1ccccc1)C(=O)C1CCCN(c2ncnc3c2nc2n3CCCCC2)C1 (configuration not stated) | 1.56% (inactive)
10 | COc1ccc(-n2nc(C(=O)NCC(=O)Nc3cccc(C)n3)c3ccccc3c2=O)cc1 | -0.56% (inactive)
11 | CCc1ccc2nc3sc(C(=O)Nc4nnc(CC)s4)c(N)c3cc2c1 | 3.44% (inactive)
12 | Fc1ccc(CNc2nc3ccccc3n3nnnc23)cc1 | 4.29% (inactive)
13 | COc1ccc(C(O)c2nc(-c3ccc(OC)nc3)cs2)cc1 (configuration not stated) | 0.21% (inactive)
14 | O=C(N/N=C/c1ccco1)c1csc2c1CCCC2 | 1.3% (inactive)
15 | O=C1CC(c2c(F)cccc2Cl)C(n2cncn2)C(O)=C1C1NCCc2ccccc21 (configuration not stated) | -1.97% (inactive)
16 | Cc1ccc(NC(=O)c2sc3nc(N)c(C#N)cc3c2N)cc1 | 9.04% (active)
17 | COc1ccc(N(CCC#N)S(=O)(=O)c2ccc(Cl)cc2)cc1 | 9.52% (active)
18 | Cc1c(Br)c([N+](=O)[O-])nn1C(C)C(=O)Nc1nccs1 (configuration not stated) | 1.64% (inactive)
19 | COc1ccc(C2Nc3ccccc3C(=O)N2Cc2ccccc2)cc1Cn1nnc2ccccc21 (configuration not stated) | -2.6% (inactive)
20 | Cc1c(NC(=O)CSc2cccc3cccnc23)c(=O)n(-c2ccccc2)n1C | 2.68% (inactive)
21 | COc1ccc(CN2[C@@H](CC(=O)O)c3cc(F)ccc3S2(=O)=O)cc1 | 1.09% (inactive)
22 | O=C(NC1CCCC1)C(c1ccco1)N(C(=O)c1csnn1)c1ccccc1 (configuration not stated) | 0.36% (inactive)
23 | Cc1ccc(Sc2ccc(NC(=O)c3ccc(F)cc3)cc2C#N)cc1 | -1.85% (inactive)
24 | CC(C)CC(=O)N/C(N)=N/c1nc2ccccc2s1 | 4.47% (inactive)

Row | SMILES | activation
25 | Cc1oc2c(F)c(F)c(F)c(F)c2c1S(=O)(=O)Nc1cccc(C(F)(F)F)c1 | -1.14% (inactive)
26 | CC(=O)Nc1cc(-c2ccccc2N(C)C)cn2c(-c3ccc(F)c(Cl)c3)cnc12 | 1.24% (inactive)
27 | COC(=O)C1CCN(CC(N)=O)CC1 | -1.4% (inactive)
28 | CCCCc1nc2c(=O)[nH]c3ccccc3c2o1 | 3.48% (inactive)
29 | COc1cc(C=NC2CCCCC2)ccc1O | -0.66% (inactive)
30 | O=C(NCc1ccco1)c1cc2sccc2n1Cc1ccc(F)cc1 | 0.82% (inactive)
31 | CC1CCc2sc3nc(N4CCN(CCO)CC4)n4ncnc4c3c2C1 (configuration not stated) | 7.88% (active)
32 | CCc1noc(C)c1C(=O)N1CCN(S(=O)(=O)c2cccc(C(F)(F)F)c2)CC1 | -0.49% (inactive)
33 | CCOCCOCCC(C(=O)O)P(=O)(c1ccccc1)c1ccccc1 (configuration not stated) | -1.43% (inactive)
34 | CN1CCCc2cc(C#N)c(=O)[nH]c21 | -0.22% (inactive)
35 | CC(Sc1nc2c([nH]c3ccccc32)c(=O)n1C)c1ccccc1 (configuration not stated) | 13.8% (active)
36 | Cc1c(-c2ccccc2)nc(N)c(C#N)c1-c1cccs1 | 8.43% (active)
37 | Cc1ccc(S(=O)(=O)N(CC(=O)N/N=C/c2ccc(F)cc2)c2cccc3cccnc23)cc1 | -4.8% (inactive)
38 | O=C(COc1ccc2ccc(=O)oc2c1)NCC(O)c1ccccc1 (configuration not stated) | 1.75% (inactive)
39 | CC1(C(=O)NS(=O)(=O)c2ccccc2Cl)CCN1C(=O)c1cccc(F)c1 (configuration not stated) | 1.46% (inactive)
40 | O=C(CSc1nc2[nH]c(=O)[nH]c(=O)c2s1)Nc1cccc(F)c1 | -0.65% (inactive)
41 | CSCCC(NC(N)=O)C(=O)N(C)CC(=O)Nc1ccc(C)cc1 (configuration not stated) | 0.85% (inactive)
42 | CNC(=O)c1cccc2nc3ccccc3nc12 | 3.97% (inactive)
43 | CC(C)c1ccc(NC2CCCN(C(=O)c3ccncc3)C2)cc1 (configuration not stated) | 3.59% (inactive)
44 | COc1ccccc1C1=Nc2cccc3cccc(c23)N1 | 11.7% (active)
45 | CCC(c1nnnn1Cc1ccccc1)N(Cc1cc2cc(OC)ccc2[nH]c1=O)CC1CCCO1 (configuration not stated) | 5.86% (inactive)
46 | CNC(=O)c1ccc(CN(C)C(=O)c2cc(C3CC3)nc3c2cnn3C(C)C)cc1 | 1.69% (inactive)
47 | COc1ccc(-c2nnc(SCC(=O)c3cccs3)o2)c(OC)c1 | 7.8% (active)
